{
  "source": "paper PMC9911399",
  "about": "“Two distinct binding modes provide the RNA-binding protein RbFox with extraordinary sequence specificity”",
  "binders": {"B1": {"name": "GAUUAAU (DNA:RNA)", "RNA": "GGGAGACCGGAAUUCAGAUUGUCCGAUUAAUUUAAAUCCCGUCGUAGCCACCA", "DNA 1": "CAATCTGAATTCCGGTCTCCC", "DNA 2": "TGGTGGCTACGACGGGATT"}, "B2": {"name": "UUGCUUC (DNA:RNA)", "RNA": "GGGAGACCGGAAUUCAGAUUGUCCUUGCUUCUUAAAUCCCGUCGUAGCCACCA", "DNA 1": "CAATCTGAATTCCGGTCTCCC", "DNA 2": "TGGTGGCTACGACGGGATT"}, "B3": {"name": "AGAGUCA (DNA:RNA)", "RNA": "B2 RNA with U25A, U26G, G27A, C28G, U30C, C31A", "DNA 1": "CAATCTGAATTCCGGTCTCCC", "DNA 2": "TGGTGGCTACGACGGGATT"}, "B4": {"name": "UCCAGUA (DNA:RNA)", "RNA": "B2 RNA with U26C, G27C, C28A, U29G, C31A", "DNA 1": "CAATCTGAATTCCGGTCTCCC", "DNA 2": "TGGTGGCTACGACGGGATT"}, "B5": {"name": "GAAAAUG (DNA:RNA)", "RNA": "B1 RNA with U27A, U28A, A30U, U31G", "DNA 1": "CAATCTGAATTCCGGTCTCCC", "DNA 2": "TGGTGGCTACGACGGGATT"}, "B6": {"name": "GACCGUC (DNA:RNA)", "RNA": "B2 RNA with U25G, U26A, G27C, U29G", "DNA 1": "CAATCTGAATTCCGGTCTCCC", "DNA 2": "TGGTGGCTACGACGGGATT"}, "B7": {"name": "GAAUGUC (DNA:RNA)", "RNA": "B1 RNA with U27A, A29G, A30U, U31C", "DNA 1": "CAATCTGAATTCCGGTCTCCC", "DNA 2": "TGGTGGCTACGACGGGATT"}, "B8": {"name": "AAAGCCU (DNA:RNA)", "RNA": "B1 RNA with G25A, U27A, U28G, A29C, A30C", "DNA 1": "CAATCTGAATTCCGGTCTCCC", "DNA 2": "TGGTGGCTACGACGGGATT"}, "B9": {"name": "CUAUCCC (DNA:RNA)", "RNA": "B2 RNA with U25C, G27A, C28U, U29C, U30C", "DNA 1": "CAATCTGAATTCCGGTCTCCC", "DNA 2": "TGGTGGCTACGACGGGATT"}, "B10": {"name": "GAAGAAU (DNA:RNA)", "RNA": "B1 RNA with U27A, U28G", "DNA 1": "CAATCTGAATTCCGGTCTCCC", "DNA 2": "TGGTGGCTACGACGGGATT"}, "B11": {"name": "GGUUCGG (DNA:RNA)", "RNA": "B1 RNA with A26G, A29C, A30G, U31G", "DNA 1": "CAATCTGAATTCCGGTCTCCC", "DNA 2": "TGGTGGCTACGACGGGATT"}, "B12": {"name": "GGGGUUC (DNA:RNA)", "RNA": "B2 RNA with U25G, U26G, C28G", "DNA 1": "CAATCTGAATTCCGGTCTCCC", "DNA 2": "TGGTGGCTACGACGGGATT"}, "B13": {"name": "CGGUUCG (DNA:RNA)", "RNA": "B2 RNA with U25C, U26G, C28U, U30C, C31G", "DNA 1": "CAATCTGAATTCCGGTCTCCC", "DNA 2": "TGGTGGCTACGACGGGATT"}, "B14": {"name": "CGUUCGG (DNA:RNA)", "RNA": "B1 RNA with G25C, A26G, A29C, A30G, U31G", "DNA 1": "CAATCTGAATTCCGGTCTCCC", "DNA 2": "TGGTGGCTACGACGGGATT"}, "B15": {"name": "GUCCCGG (DNA:RNA)", "RNA": "B2 RNA with U25G, G27C, U29C, U30G, C31G", "DNA 1": "CAATCTGAATTCCGGTCTCCC", "DNA 2": "TGGTGGCTACGACGGGATT"}, "B16": {"name": "GGGUUCG (DNA:RNA)", "RNA": "B1 RNA with A26G, U27G, A29U, A30C, U31G", "DNA 1": "CAATCTGAATTCCGGTCTCCC", "DNA 2": "TGGTGGCTACGACGGGATT"}, "B17": {"name": "GUUCGGG (DNA:RNA)", "RNA": "B1 RNA with A26U, U28C, A29G, A30G, U31G", "DNA 1": "CAATCTGAATTCCGGTCTCCC", "DNA 2": "TGGTGGCTACGACGGGATT"}, "B18": {"name": "GGUUAUG (DNA:RNA)", "RNA": "B1 RNA with A26G, A30U, U31G", "DNA 1": "CAATCTGAATTCCGGTCTCCC", "DNA 2": "TGGTGGCTACGACGGGATT"}, "B19": {"name": "CGUUAUG (DNA:RNA)", "RNA": "B1 RNA with G25C, A26G, A30U, U31G", "DNA 1": "CAATCTGAATTCCGGTCTCCC", "DNA 2": "TGGTGGCTACGACGGGATT"}, "B20": {"name": "GUAAAAU (DNA:RNA)", "RNA": "B1 RNA with A26U, U27A, U28A", "DNA 1": "CAATCTGAATTCCGGTCTCCC", "DNA 2": "TGGTGGCTACGACGGGATT"}},
  "note": "Positions count from the first letter of the chain named. Whole data set: some 16,000 sequences, median “ka relative to ugcaugu” near 0.096, cut for the highest 2% near 0.35. For the sample, the highest values were picked, then their nearest neighbours and some sequences at random.",
  "data": [
    {"molecular_target": "T1, RBFOX1 RRM RbFoxmut (Fox-RRM*) (Homo sapiens, UniProt Q9NWB1 109-208, R118D;E147R;N151S;E152T)", "T1 sequence": "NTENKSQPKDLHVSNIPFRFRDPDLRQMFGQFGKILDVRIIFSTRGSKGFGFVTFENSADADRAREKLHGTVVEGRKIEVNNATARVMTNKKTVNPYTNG", "test": "EMSA; HiTS-Eq, 1 nM pool, 10 min; buffer printed only for the single-RNA assays: 10 mM Tris pH 7.5, 150 mM NaCl, 3.4 mM EDTA, 0.001% NP-40, 30 C", "details": "tags: His6 N-terminal (pET28a); label: 5' 32P", "method_in_brief": "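These values rest on relative association constants, computed from read-count changes of each RNA species versus the control reaction and normalised to the cognate motif. Reads came from free RNA recovered by 8% native PAGE after purified RbFox RRM (wild type or mutant) at increasing concentrations was equilibrated for 10 min in 50 µL with 1 nM of a 5′-radiolabelled pool with 7 randomized nucleotides and DNA-annealed flanks.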", "values": [
      {"binder": "B1", "binding signal": "0.0998 KA relative to UGCAUGU"},
      {"binder": "B2", "binding signal": "0.157 KA relative to UGCAUGU"},
      {"binder": "B3", "binding signal": "0.106 KA relative to UGCAUGU"},
      {"binder": "B4", "binding signal": "0.135 KA relative to UGCAUGU"},
      {"binder": "B5", "binding signal": "0.1 KA relative to UGCAUGU"},
      {"binder": "B6", "binding signal": "0.0863 KA relative to UGCAUGU"},
      {"binder": "B7", "binding signal": "0.55 KA relative to UGCAUGU"},
      {"binder": "B8", "binding signal": "0.0705 KA relative to UGCAUGU"},
      {"binder": "B9", "binding signal": "0.0664 KA relative to UGCAUGU"},
      {"binder": "B10", "binding signal": "0.0873 KA relative to UGCAUGU"},
      {"binder": "B11", "binding signal": "0.126 KA relative to UGCAUGU"},
      {"binder": "B12", "binding signal": "0.239 KA relative to UGCAUGU"},
      {"binder": "B13", "binding signal": "0.371 KA relative to UGCAUGU"},
      {"binder": "B14", "binding signal": "0.115 KA relative to UGCAUGU"},
      {"binder": "B15", "binding signal": "0.0859 KA relative to UGCAUGU"},
      {"binder": "B16", "binding signal": "0.4 KA relative to UGCAUGU"},
      {"binder": "B17", "binding signal": "0.0874 KA relative to UGCAUGU"},
      {"binder": "B18", "binding signal": "0.585 KA relative to UGCAUGU"},
      {"binder": "B19", "binding signal": "0.269 KA relative to UGCAUGU"},
      {"binder": "B20", "binding signal": "0.0936 KA relative to UGCAUGU"}
    ]}
  ]
}
